Data from PubChem BioAssay (NCATS).
Values joined by “and” are separate entries in the source; they are usually repeats but may differ in a detail not shown here. Equal entries are not always repeated. A number with no mark means an inactive call. Inconclusive results are not listed. Active and inactive are the calls of the source. Unless noted, calls follow the shape of the dose curve; as a rule, active = well fitted curve in either direction with a large enough effect (not every such curve was filed as active); inconclusive = small, poorly fitted or top-dose-only effect, or another doubt; inactive = flat fitted curve, though single readings scatter.

biological target: Glucocorticoid receptor (Homo sapiens) (UniProt P04150); assay: GR-EFC Redistribution (AID 451; calls by dose curve; also: potency is read from the fitted curve at half-maximal effect); settings: CHO-K1 GR-EFC translocation, beta-gal luminescence, 2 h
Method in brief: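 CHO-K1 cells expressing nuclear EA and GR-ED fragments of b-gal; compounds titrated up to 46 uM final, 2 h at 37 C. GR nuclear translocation read as complemented b-gal luminescence after 1 h RT detection.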

Glucocorticoid receptor (Homo sapiens), sequence (P04150 whole entry, looked up, the tested form may be a part): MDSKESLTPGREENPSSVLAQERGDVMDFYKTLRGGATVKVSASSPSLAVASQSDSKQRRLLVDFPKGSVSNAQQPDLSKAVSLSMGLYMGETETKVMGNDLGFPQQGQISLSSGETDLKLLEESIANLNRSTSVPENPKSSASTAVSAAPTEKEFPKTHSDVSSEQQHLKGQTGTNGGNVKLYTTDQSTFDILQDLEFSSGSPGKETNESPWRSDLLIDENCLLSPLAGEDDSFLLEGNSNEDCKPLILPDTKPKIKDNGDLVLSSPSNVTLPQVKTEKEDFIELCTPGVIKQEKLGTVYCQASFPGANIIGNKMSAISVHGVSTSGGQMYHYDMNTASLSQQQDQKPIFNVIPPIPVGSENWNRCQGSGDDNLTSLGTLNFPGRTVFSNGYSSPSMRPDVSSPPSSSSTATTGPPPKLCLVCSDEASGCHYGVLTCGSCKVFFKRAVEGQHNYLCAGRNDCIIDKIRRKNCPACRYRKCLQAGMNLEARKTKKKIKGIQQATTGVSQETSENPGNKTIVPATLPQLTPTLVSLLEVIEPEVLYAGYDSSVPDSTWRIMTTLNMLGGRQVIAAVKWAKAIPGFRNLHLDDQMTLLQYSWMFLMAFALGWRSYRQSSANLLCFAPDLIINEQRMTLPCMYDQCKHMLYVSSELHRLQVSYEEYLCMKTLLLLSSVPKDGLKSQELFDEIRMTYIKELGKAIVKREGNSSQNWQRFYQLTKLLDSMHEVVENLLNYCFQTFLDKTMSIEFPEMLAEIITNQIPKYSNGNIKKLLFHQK

SMILES	Potency
FC(F)(F)c1ccccc1-c1ccc2ncnc(N3CCOCC3)c2c1	> 46 µM
COCCn1c(=O)c(C)nc2cnc(Nc3ccccc3)nc21	> 46 µM
COc1cccc(Cn2c(=O)cnc3cnc(N4CCN(C)CC4)nc32)c1	> 46 µM
CN1CCN(c2ccnc(-c3ccc(N(C)C)cc3)n2)CC1	> 46 µM
COc1ncc2nc(-c3cccs3)c(=O)n(C)c2n1	> 46 µM
CN1CCCC[C@@H]1CCN1c2ccccc2Sc2ccc(S(C)=O)cc21 (some centres undefined)	> 20.6 µM and > 9.22 µM
N#Cc1cccc(-c2ccc3ncnc(NCc4ccccc4)c3c2)c1	> 46 µM
COC(=O)C1=CO[C@@H](C)[C@H]2CN3CCc4c([nH]c5ccccc45)[C@@H]3C[C@H]12	> 20.6 µM
CC12CC[C@@H]3c4ccc(OS(=O)(=O)O)cc4CC[C@H]3C1CCC2=O (some centres undefined)	> 20.6 µM
CN(C)C(=O)c1ccc(-c2nc(N(C)C)c3ccccc3n2)cc1	> 46 µM
COc1ccccc1-c1nccc(NCc2ccccc2)n1	> 46 µM
CC(C)(S)[C@H](N)C(=O)O	> 9.22 µM
CN1CCN(c2ncc3ncc(=O)n(-c4ccccc4)c3n2)CC1	> 46 µM
CN(C)CC/C=C1\c2ccccc2CSc2ccccc21	> 20.6 µM
Cc1cnc(CNc2ncnc3ccc(-c4ccccc4C(F)(F)F)cc23)cn1	> 46 µM
COc1ccccc1CNc1ncnc2ccc(-c3cccc(C#N)c3)cc12	> 46 µM
C[C@@H]1CCC[C@H](C)N1NC(=O)c1ccc(Cl)c(S(N)(=O)=O)c1	> 20.6 µM
FC(F)(F)c1ccccc1-c1ccc2ncnc(NCc3cccs3)c2c1	> 46 µM
COc1ccccc1CNc1cc(-c2cccc(C#N)c2)ncn1	> 46 µM

biological target: Mitogen-activated protein kinase 10 (Mus musculus) (UniProt Q61831); assay: JNK3 AlphaScreen Assay (AID 530); settings: JNK3 lysate, c-Jun phosphorylation; series mostly up to 57.1 µM; activity change, negative = inhibition: at the top concentration;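 also: kinase came from lysate of stimulated human HepG2 cells; signal reports phosphorylation of biotinylated GST-cJun 1-79 at Ser73 with 10 µM ATP; % is scaled to controls: 0 for no effect and ±100 for the full control effect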
Method in brief: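 Activity was read by AlphaScreen after JNK3-containing HepG2 lysate (cytokine pre-activated) phosphorylated biotinylated GST-cJun with 10 uM ATP at room temperature. Phospho-Ser73 cJun antibody with Protein-A acceptor beads provided detection.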

SMILES	activity change, negative = inhibition	Potency
FC(F)(F)c1ccccc1-c1ccc2ncnc(N3CCOCC3)c2c1	-5.97%	
COCCn1c(=O)c(C)nc2cnc(Nc3ccccc3)nc21	-0.177%	
COc1cccc(Cn2c(=O)cnc3cnc(N4CCN(C)CC4)nc32)c1	-12.8%	
CN1CCN(c2ccnc(-c3ccc(N(C)C)cc3)n2)CC1	-3.44%	
Cc1occc(=O)c1O	-8.64%	
COc1ncc2nc(-c3cccs3)c(=O)n(C)c2n1	37.1%	
CN1CCCC[C@@H]1CCN1c2ccccc2Sc2ccc(S(C)=O)cc21 (some centres undefined)		inactive
N#Cc1cccc(-c2ccc3ncnc(NCc4ccccc4)c3c2)c1	-20.2%	
COC(=O)C1=CO[C@@H](C)[C@H]2CN3CCc4c([nH]c5ccccc45)[C@@H]3C[C@H]12		inactive
C=C(C)[C@H]1CC=C(C)C(=O)C1	15.4%	
CC12CC[C@@H]3c4ccc(OS(=O)(=O)O)cc4CC[C@H]3C1CCC2=O (some centres undefined)	-3.65% [at 25.6 µM]	
CN(C)C(=O)c1ccc(-c2nc(N(C)C)c3ccccc3n2)cc1	-12.2%	
COc1ccccc1-c1nccc(NCc2ccccc2)n1	-2.83%	
CC(C)(S)[C@H](N)C(=O)O	1.55% [at 11.4 µM]	
CN1CCN(c2ncc3ncc(=O)n(-c4ccccc4)c3n2)CC1	26.5%	
COS(C)(=O)=O	7.12%	
CC1=CC(=O)CC(C)(C)C1(O)/C=C/C(C)=C\C(=O)O (centres undefined)	0.921%	
CN(C)CC/C=C1\c2ccccc2CSc2ccccc21	-7.05% [at 25.6 µM]	
Cc1cnc(CNc2ncnc3ccc(-c4ccccc4C(F)(F)F)cc23)cn1	-29.4%	
COc1ccccc1CNc1ncnc2ccc(-c3cccc(C#N)c3)cc12	-3.54%	
C[C@@H]1CCC[C@H](C)N1NC(=O)c1ccc(Cl)c(S(N)(=O)=O)c1	1.78% [at 25.6 µM]	
FC(F)(F)c1ccccc1-c1ccc2ncnc(NCc3cccs3)c2c1	7.02%	
COc1ccccc1CNc1cc(-c2cccc(C#N)c2)ncn1	0.784%	
CC(C)N1CCN(c2ccc(OC[C@@H]3CO[C@@](Cn4cncn4)(c4ccc(Cl)cc4Cl)O3)cc2)CC1	-2.47% [at 25.6 µM]	
C=CC(C)(O)CCC=C(C)C (centres undefined)	7.03%	

system: not listed separately; assay: Cell Viability - N2a (AID 540; active = well fitted curve in the direction sought with a large enough effect; an effect the other way counts as inactive or inconclusive;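 also: plate controls were DMSO alone for no effect and tamoxifen control for full effect; nearly all actives have a fitted effect of over 45% in size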); settings: N2a mouse neuroblastoma cell viability; series mostly up to 92.2 µM; activity change, negative = cytotoxicity: at the top concentration
Method in brief: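 CellTiter-Glo ATP luminescence, read 20 min after reagent at room temperature, reported viability following 40 h compound treatment at 37 °C. N2a mouse neuroblastoma cells seeded 1500/well; Hill equation gave AC50.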

SMILES	activity change, negative = cytotoxicity
Cc1occc(=O)c1O	-1.18%
C=C(C)[C@H]1CC=C(C)C(=O)C1	11.6%
COS(C)(=O)=O	4.92%
CC1=CC(=O)CC(C)(C)C1(O)/C=C/C(C)=C\C(=O)O (centres undefined)	3.24%
C=CC(C)(O)CCC=C(C)C (centres undefined)	5.71%

system: not listed separately; assay: Cell Viability - NIH 3T3 (AID 541; active = well fitted curve in the direction sought with a large enough effect; an effect the other way counts as inactive or inconclusive;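 also: cells exposed to compound for 40 hours; plate controls were DMSO alone for no effect and tamoxifen positive control for full effect; nearly all actives have a fitted effect of over 25% in size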); settings: NIH 3T3 cell viability, qHTS; series mostly up to 92.2 µM; activity change, negative = cytotoxicity: at the top concentration
Method in brief: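 Intracellular ATP (CellTiter-Glo luminescence, 20 min at room temperature) measured after 40 hr compound exposure at 37 °C of 1000 NIH 3T3 mouse fibroblasts/well in complete medium; AC50 derived by Hill-equation modelling of qHTS concentration-response curves.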

SMILES	activity change, negative = cytotoxicity
Cc1occc(=O)c1O	1.19%
C=C(C)[C@H]1CC=C(C)C(=O)C1	-27.9%
COS(C)(=O)=O	-2.38%
CC1=CC(=O)CC(C)(C)C1(O)/C=C/C(C)=C\C(=O)O (centres undefined)	5.67%
C=CC(C)(O)CCC=C(C)C (centres undefined)	3.64%

system: not listed separately; assay: Cell Viability - HUV-EC-C (AID 542; active = well fitted curve in the direction sought with a large enough effect; an effect the other way counts as inactive or inconclusive;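 also: cells exposed to compound for 40 hours; % is scaled to controls: 0 for no effect and ±100 for the full control effect; nearly all actives have a fitted effect of over 35% in size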); settings: HUV-EC-C endothelial cell viability, qHTS; series mostly up to 92.2 µM; activity change, negative = cytotoxicity: at the top concentration
Method in brief: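 CellTiter-Glo luminescence measured ATP loss in HUV-EC-C cells (1000/well) after 40 hr compound exposure at 37 °C, in complete culture medium. Concentration-response data were Hill-fitted to give AC50.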

SMILES	activity change, negative = cytotoxicity
Cc1occc(=O)c1O	13.3%
C=C(C)[C@H]1CC=C(C)C(=O)C1	15.2%
COS(C)(=O)=O	-1.47%
CC1=CC(=O)CC(C)(C)C1(O)/C=C/C(C)=C\C(=O)O (centres undefined)	-6.34%
C=CC(C)(O)CCC=C(C)C (centres undefined)	8.71%
